# Rows were chosen to be rich in hits. Some 1.2% of all compounds tested hit in one or more screens of this group.
# RGS8-Gao reg = modulates binding of RGS8 to human Galphao; P09471; multiplexed bead flow cytometry; actives lie on both sides; response (percent of control binding), % at 10 µM; 0.34% of 220,000 active; AID 1423; in the data active = response below about 60% or above about 140%; inactive = in between;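 note: Galphao activated as the GDP aluminium fluoride complex binding bead-coupled RGS8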
# Target sequence (P09471 whole entry, looked up): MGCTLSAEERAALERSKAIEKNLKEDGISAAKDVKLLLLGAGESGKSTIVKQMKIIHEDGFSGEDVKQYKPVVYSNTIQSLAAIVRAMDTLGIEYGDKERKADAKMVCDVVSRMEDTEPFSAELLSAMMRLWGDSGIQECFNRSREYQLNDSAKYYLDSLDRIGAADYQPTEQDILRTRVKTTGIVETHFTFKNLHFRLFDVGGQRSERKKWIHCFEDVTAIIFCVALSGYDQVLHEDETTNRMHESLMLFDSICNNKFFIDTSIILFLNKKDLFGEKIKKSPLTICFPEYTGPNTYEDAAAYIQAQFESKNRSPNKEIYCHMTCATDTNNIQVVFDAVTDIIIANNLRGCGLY
# RGS4-Gao reg = modulates binding of RGS4 to human Galphao; P09471; Multiplexed bead flow cytometry; actives lie on both sides; binding response (% of control), % at 10 µM; 0.33% of 220,000 active; in the data active = binding response below about 49% or above about 150%; inactive = in between;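 note: fluorescent Galphao activated with aluminum fluoride binding bead-coupled RGS4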
# RGS16-Gao = modulates binding between human RGS16 and Galphao; 0.38% of 220,000 active; bead-based flow cytometry RGS16-Galphao binding, fluorescence; actives lie on both sides; O15492+P09471; binding response (% of control), % at 10 µM;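 note: Galphao activated by GDP with aluminum fluoride before binding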
# Target sequence (O15492 whole entry, looked up): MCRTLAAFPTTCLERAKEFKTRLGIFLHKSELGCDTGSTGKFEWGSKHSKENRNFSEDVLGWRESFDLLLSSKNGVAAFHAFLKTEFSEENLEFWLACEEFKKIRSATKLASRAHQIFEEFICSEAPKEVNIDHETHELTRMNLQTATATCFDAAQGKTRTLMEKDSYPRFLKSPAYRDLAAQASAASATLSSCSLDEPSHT
# Target sequence (P09471 whole entry, looked up): as the sequence (P09471 whole entry, looked up) above
# GSH bead fluor = compound fluoresces at 488/530 nm on GSH beads; GSH beads flow cytometry, compound fluorescence 488/530 nm; active compounds read high; fluorescence (KMESF) at 10 µM; 0.25% of 190,000 active; in the data active = fluorescence above about 89;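 note: glutathione beads carrying GST-tagged Bcl family fusion proteins plus one bare bead set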
# Avidin bead fluor = avidin bead compound fluorescence profile; AID 1775; fluorescence (KMESF) at 10 µM; Avidin beads, compound fluorescence 488/530 nm, flow cytometry; active compounds read high; 0.38% of 220,000 active; in the data active = fluorescence above about 47
# RGS7-Gao reg = regulators of human RGS7-Galphao interaction; P09471; Multiplexed bead flow cytometry, RGS7-Galphao binding; actives lie on both sides; binding response (% of control), % at 10 µM; 0.35% of 220,000 active; AID 1439; in the data active = binding response below about 49% or above about 150%; inconclusive = no clear call, values can overlap the other calls; inactive = in between;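 note: fluorescent Galphao held in activated GDP-AlF4 state binding bead-coupled RGS7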
# RGS4-Gao HTS = modulates binding between human RGS4 and Galphao; shares compounds with RGS16-Gao; multiplexed bead flow cytometry, RGS–Galpha-o binding; 99% of 1,600 active; RGS4–Galpha-o binding response, % at 10 µM;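 note: fluorescently labeled Galpha-o bound to GDP with aluminium fluoride binding biotinylated RGS beads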
# Avidin counter = counter-screen: compounds disrupting biotin binding to avidin beads; shares compounds with RGS16-Gao; streptavidin beads, fluorescein-biotin binding, flow cytometry; inhibition, % at 10 µM; 1,700 tested, under 10 active; AID 1783;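 active = inhibition above 50%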;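 note: median green fluorescence of gated singlet beads compared with DMSO control wells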
# RGS8-Gao confirm = confirmation of regulators of human RGS8-Galphao interaction. bead-based flow cytometry RGS8-Galphao binding, fluorescence; actives lie on both sides. AID 1836. binding response (% of control), % at 10 µM. 3% of 1,700 active. shares compounds with RGS16-Gao; in the data active = binding response below about 72% or above about 130%; inactive = in between;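 note: Galphao activated as GDP AlF4 complex before binding bead RGS8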
# RGS7-Gao confirm = confirmation of regulators of human RGS7-Galphao interaction; AID 1837; 7.8% of 1,700 active; response (percent of control binding), % at 10 µM; shares compounds with RGS16-Gao; bead-based flow cytometry RGS7-Galphao binding; actives lie on both sides; in the data active = response below about 75% or above about 130%; inactive = in between;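 note: fluorescent Galphao activated with GDP and aluminum fluoride binding bead-coupled RGS7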
# RGS16-Gao conf = confirmation of regulators of human RGS16-Galphao interaction; AID 1838; 4% of 1,700 active; shares compounds with RGS16-Gao; bead-based flow cytometry, RGS16-Galphao binding; actives lie on both sides; response (% of control binding), % at 10 µM; in the data active = response below about 74% or above about 130%; inactive = in between;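 note: Galphao activated as the GDP aluminium fluoride complex binding bead-coupled RGS16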
# RGS4-Gao single = RGS4-Galphao interaction regulation, single point confirmation | binding response (% of control), % at 10 µM | RGS4-Galphao binding, multiplexed bead flow cytometry; actives lie on both sides | 4% of 1,700 active | AID 1840 | shares compounds with RGS16-Gao; in the data active = binding response below about 74% or above about 130%; inactive = in between
# RGS19-Gao single = confirmation of regulators of human RGS19-Galphao interaction | shares compounds with RGS16-Gao | bead-based flow cytometry RGS19-Galphao binding; actives lie on both sides | response (percent of control binding), % at 10 µM | 5% of 1,700 active; in the data active = response below about 50% or above about 160%; inactive = in between
# A number is an active result; i = inactive; ? = inconclusive; nt = no result given; [ ] = dose if it differs, or a comment. Unless noted, the rule behind the calls is not given here.
SMILES,RGS8-Gao reg,RGS4-Gao reg,RGS16-Gao,GSH bead fluor,Avidin bead fluor,RGS7-Gao reg,RGS4-Gao HTS,Avidin counter,RGS8-Gao confirm,RGS7-Gao confirm,RGS16-Gao conf,RGS4-Gao single,RGS19-Gao single
O=C(CSc1nnc(-c2ccncc2)o1)Nc1ccccc1Cl,i,i,250[activator],i,130,215[activator],133,i,i,i,i,i,i
N#C/C(=C/c1ccc(N2CCCCC2)o1)C(=O)Nc1ccc2ccccc2c1,i,177.1[activator],i,i,111,191.9[activator],nt,i,i,175.2[activator],138.5[activator],148.2[activator],219.6[activator]
O=C(c1ccco1)N1CCN(S(=O)(=O)c2ccc(Cl)s2)CC1,nt,nt,nt,i,nt,nt,nt,i,i,i,i,i,i
CCOc1ccc(NC(=O)CC2C(=O)N(c3ccccc3)C(=O)N2Cc2ccccn2)cc1 (configuration not stated),144.1[activator],i,i,i,i,i,135.3,i,i,i,i,i,i
O=C(Nc1ccc2c(c1)OCO2)C1CCN(Cc2cnn(-c3ccccc3)c2-n2cccc2)CC1,56,i,i,i,i,37,79,i,i,i,i,i,i
Cc1cccc(C(=O)N[C@H](C(=O)Nc2cccc(S(=O)(=O)N3CCCC3)c2)C(C)C)c1,i,i,i,nt,i,?,nt,nt,nt,nt,nt,nt,nt
COc1cccc(C2c3c(oc4cc(C)c(C)cc4c3=O)C(=O)N2CCCN(C)C)c1 (configuration not stated),i,i,i,i,117,263[activator],122,nt,nt,nt,nt,nt,nt
COc1ccc(CN2CCC(C(=O)N3CCN(c4ccccc4F)CC3)CC2)cc1OC,141.3[activator],i,i,i,i,i,134.6,nt,nt,nt,nt,nt,nt
Cc1ccc(C)n1Cc1ccc(C(=O)O)cc1,i,i,i,i,i,48.8,89.0,nt,nt,nt,nt,nt,nt
Cc1cc(NC(=O)Nc2cc(C)nn2-c2ccccc2)n(-c2ccccc2)n1,i,i,i,i,i,i,nt,nt,nt,nt,nt,nt,nt
O=C(Nc1ccc(C(=O)O)cc1)Nc1cccc([N+](=O)[O-])c1,149.5[activator],i,i,i,i,i,121.8,i,i,i,i,i,i
O=C(Cc1ccc([N+](=O)[O-])cc1)N1N=C(C2CC2)CC1(O)C(F)(F)F (configuration not stated),i,i,i,i,i,i,nt,nt,nt,nt,nt,nt,nt
Cc1nn(-c2ccccc2)c(N)c1Sc1cccc([N+](=O)[O-])c1,i,i,202[activator],i,i,i,111,i,i,i,i,i,i
O=C(/C=C/c1ccco1)NCc1ccc(F)cc1,i,i,i,i,i,i,nt,nt,nt,nt,nt,nt,nt
Cc1csc(NC(=O)CSc2nnc(CCNC(=O)c3ccc(Cl)c(Cl)c3)n2C)n1,nt,nt,nt,i,nt,nt,nt,i,i,i,i,i,i
COC(=O)CNC(=O)CN1c2cccc3cccc(c23)S1(=O)=O,i,i,i,i,i,i,nt,nt,nt,nt,nt,nt,nt
CC1CCN(S(=O)(=O)c2ccc(S(=O)(=O)NCc3ccccc3)cc2)CC1,i,i,i,i,i,i,nt,nt,nt,nt,nt,nt,nt
O=C(Cn1c2ccccc2c(=O)c2ccccc21)N/N=C/c1ccc(N2CCCC2)c([N+](=O)[O-])c1,i,i,i,i,i,i,nt,nt,nt,nt,nt,nt,nt
CN1CCN(C(=O)c2cn(-c3ccccc3)nc2-c2cccnc2)CC1,nt,152[activator],i,i,nt,i,nt,i,i,i,i,i,i
CCSc1nnc(NC(=O)C(C)(C(F)(F)F)C(F)(F)F)s1,i,i,288[activator],i,i,i,112,i,i,i,i,i,i
CCCCN(CCCC)c1cn[nH]c(=O)c1Cl,13.2,22.1,9.8,i,i,16.2,nt,i,i,i,i,i,i
COc1ccccc1N1CCN(C(=O)COc2ccc(S(=O)(=O)NC(C)(C)C)cc2)CC1,i,i,i,i,i,i,nt,nt,nt,nt,nt,nt,nt
Cc1cccc(C)c1NC(=O)CSC(=O)c1sc2ccccc2c1Cl,22.2,-6.1,-2.1,nt,i,?,nt,i,i,i,i,i,i
COC(=O)c1nc2n(n1)C(c1ccc(OC)c(OC)c1)C(C(=O)OC1CCCCC1)=C(C)N2 (configuration not stated),i,i,-38.1,i,i,i,81.9,i,i,i,i,i,i
COc1ccc(OC)c(/C(O)=C/C(=O)C(=O)Nc2cc(C)cc(C)c2)c1,i,i,i,i,i,i,nt,nt,nt,nt,nt,nt,nt
SMILES,RGS8-Gao reg,RGS4-Gao reg,RGS16-Gao,GSH bead fluor,Avidin bead fluor,RGS7-Gao reg,RGS4-Gao HTS,Avidin counter,RGS8-Gao confirm,RGS7-Gao confirm,RGS16-Gao conf,RGS4-Gao single,RGS19-Gao single
O=C(/C=C/c1ccc(N2CCC(c3ccccc3)=N2)cc1)c1ccccc1,i,i,i,172,i,153[activator],113,nt,nt,nt,nt,nt,nt
O=[N+]([O-])c1ccccc1OCCOc1ccccc1[N+](=O)[O-],i,i,i,nt,i,?,nt,nt,nt,nt,nt,nt,nt
Cc1cccc(NC(=O)c2sc3nc(-c4ccccc4)cn3c2C)n1,i,i,i,i,i,i,nt,nt,nt,nt,nt,nt,nt
Cc1nc2c(=O)oc3ccccc3c2n1-c1ccccc1,141[activator],i,i,i,i,i,128,nt,nt,nt,nt,nt,nt
O=C(NCc1ccccc1)c1ccc(C(=O)N(C2CCCCC2)C2CCCCC2)cc1,nt,nt,nt,i,nt,nt,nt,i,i,i,i,i,i
CCN(CC)c1ccc(/C=N\N2CCN(Cc3ccc(C)cc3)CC2)cc1,i,i,i,i,i,i,nt,nt,nt,nt,nt,nt,nt
Cc1ccc(-c2nn3c(C)nnc3c3ccccc23)cc1S(=O)(=O)NCCO,i,i,i,i,73,172.4[activator],115.5,i,i,i,i,i,i
C=CCNC(=O)O/N=C/c1csc([N+](=O)[O-])c1,i,i,i,nt,i,?,nt,nt,nt,nt,nt,nt,nt
Cn1c(=O)cc(SCC(=O)N2CCCC2)c2ccccc21,i,i,i,i,i,i,nt,nt,nt,nt,nt,nt,nt

# Assay outcomes (PubChem BioAssay)
